Source: PubChem
The list is not random: actives were taken first. Their share in the collection is about 6.6%.
HepG2 viability – HepG2 cytotoxicity, counter-screen for TGF-b inhibitors. Potency, µM (top dose mostly 46.1 µM), hits mostly cytotoxic. HepG2 CAGA-GFP viability, ATP luminescence, 18 h. 0.76% of 410,000 active
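CellTiter-Glo luminescence gave cytotoxicity after 18 hours at 37 degrees C. The cells were HepG2 CAGA-GFP in 1% FBS DMEM, stimulated with 500 pg/mL TGF-beta after compound addition. %Activity was normalised to no-cell wells (complete cell-killing) and DMSO (no toxicity), and curves were fitted and classified.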
TGFb SMAD3 inh – inhibitors of TGF-b signaling. HepG2 CAGA-GFP TGF-b/SMAD3 reporter, GFP fluorescence, 18 h; TGF-beta stimulated, 500 pg/mL final. Potency, µM (top dose mostly 46.1 µM), usual class: inhibitors. 1.2% of 410,000 active. AID 588855; note: nearly all actives have a fitted effect of over 65% in size
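Using HEPG2 CAGA-GFP reporter cells at 1000 cells/well, we pinned test compounds, stimulated with recombinant TGF-beta (500 pg/mL final) and measured total well GFP after 18 h.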
KB-3-1 cytotox – KB-3-1 parental cell cytotoxicity; KB-3-1 viability, CellTiter-Glo ATP luminescence, 72 h; Potency, µM (titrated, usually from 46.1 µM), actives largely listed as cytotoxic; 1.4% of 400,000 active; AID 1347075; note: nearly all actives have a fitted effect of over 60% in size
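Luminescent ATP read-out (CellTiter-Glo) measures survival of drug-naive KB-3-1 cells after 72 h compound exposure at 37 °C. Titration series was screened from lowest to highest concentration, with DMSO vehicle plates as background controls.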
KB-V1 cytotox – KB-V1 MDR subline cytotoxicity; 3.4% of 400,000 active; AID 1347076; KB-V1 MDR cells viability, CellTiter-Glo, 72 h; Potency, µM (doses to about 46.1 µM), actives largely listed as cytotoxic; note: nearly all actives have a fitted effect of over 60% in size
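qHTS viability screen in drug-selected KB-V1 MDR cells: 72 h compound treatment at 37 degrees C, ATP luminescence end point.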
HT1080NT lethal – kills 2HG-producing HT-1080-NT fibrosarcoma cells. HT-1080-NT fibrosarcoma viability, CellTiter-Glo ATP luminescence, 48 h. Potency, µM (highest dose often 46.1 µM), hits mostly cytotoxic. 1.6% of 360,000 active. AID 686970;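 note: NT is the 2HG producing partner of a matched IDH1 knockdown line; nearly all actives have a fitted effect of over 55% in size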
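Compounds were tested in concentration-response format on HT-1080-NT cells for 48 hours at 37 degrees C. Cell viability came from CellTiter-Glo luminescence; curves were classified by r2, response magnitude and activity.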
HT1080 IDH1KD tx – HT-1080 IDH1 knockdown cell toxicity (counter line); HT-1080 IDH1 knockdown viability, ATP luminescence, 48 h; Potency, µM (series often up to 46.1 µM), hits mostly cytotoxic; 2% of 360,000 active; AID 686971
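Knockdown cells (IDH1KD HT-1080) received compounds 2 h after plating at 750 cells/well and were kept 48 h at 37 °C in 5% FBS RPMI. A CellTiter-Glo luminescence read gave % activity for curve fitting.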
Hits are given with their value; 0 = inactive; ? = inconclusive; - = no result shown; [ ] = dose if it differs, or a comment. Calls come from the whole dose curve; as a rule, active = well fitted curve in the direction sought with a large enough effect; inconclusive = small, poorly fitted or top-dose-only effect, or another doubt; inactive = no such curve, though single readings can be large; an effect the other way counts as inactive or inconclusive.

SMILES | HepG2 viability | TGFb SMAD3 inh | KB-3-1 cytotox | KB-V1 cytotox | HT1080NT lethal | HT1080 IDH1KD tx
Cc1ccc(-n2nc3c(N4CCC(C(=O)NCCc5ccco5)CC4)nnc(C)c3c2C)cc1 | 0 | ? | 0 | 0 | ? | ?
CCCN1C2CCCC1CC(NC(=S)NCCCOCC)C2 (stereo not drawn) | 0 | 0 | 0 | 8.2µM | 0 | 0
Cc1ccc(C(=O)/C=C/c2ccccc2)o1 | 0 | 0 | ? | ? | 0 | 0
Cc1ccc(-c2noc(CCCC(=O)NC3CCCCC3)n2)cc1 | 0 | 0 | ? | 16µM | 0 | 0
Cc1cc(-c2ccc(C(C)C)c(S(=O)(=O)N3CCN(c4ccccc4)CC3)c2)on1 | 0 | 0 | 5.8µM | 11.6µM | 1.46µM | 1.84µM
CNC(=O)c1cccc(-n2c(C)nc3cccnc32)c1C | 0 | 0 | 0 | 0 | - | -
CC1CCN(S(=O)(=O)c2ccc3c(c2)C(=NO)c2cc(S(=O)(=O)N4CCC(C)CC4)ccc2-3)CC1 | 1.3µM | 8.9µM | ? | 0 | 1.5µM | 2.6µM
COc1ccc(C2CC(c3ccccc3F)=NN2c2ccc(S(N)(=O)=O)cc2)cc1 (stereo not drawn) | 0 | ? | 0 | 0 | 0 | 0
COc1cccc(CCN2C(=O)CCC3=C2CCC3=O)c1 | 0 | 0 | 0 | 0 | ? | 0
Cc1ccc(-c2cc(C(=O)N3CCN(S(=O)(=O)c4ccc(Br)s4)CC3)[nH]n2)cc1C | 0 | 0 | 0 | 0 | - | -
Cc1ccc(-c2csc(NCCn3c(-c4ccncc4)nc4ccccc43)n2)cc1 | 0 | ? | ? | 21µM | 0 | 0
Cc1ccc(C(=O)OC(C)C(=O)NC2CCCCC2C)s1 (stereo not drawn) | 0 | 0 | 0 | 21µM | 0 | 0
COc1ccc(NC(=O)N(C2CCCCC2)C(C)c2ccco2)c(OC)c1 (stereo not drawn) | 0 | 0 | 0 | ? | 0 | 0
COc1ccc(NC(=O)c2cc(-c3cc(Cl)ccc3OC)n[nH]2)c(C)c1 | 0 | 0 | 0 | 0 | ? | ?
COc1ccccc1-c1c(C)nn2c(N)c(-c3ccc(Cl)cc3)cnc12 | 0 | 0 | 0 | 0 | 0 | 0
CN1CCN(c2ccc(C(CC(N)=O)NC(=O)Cc3ccc(Br)cc3)cc2[N+](=O)[O-])CC1 (stereo not drawn) | 0.32µM | 0 | 0 | 0 | 0 | 0
O=C(Nc1nc([C@@H]2O[C@H](CO)[C@@H](O)[C@H](O)[C@H]2O)cs1)NC(c1ccccc1)c1ccccc1 | 0 | 0 | 18µM | 0 | 0 | 0
O=C1C(C2=NC(C(=O)O)C3C(=O)N(c4ccccc4)C(=O)C23)=C(O)c2ccccc21 (stereo not drawn) | 0 | 0 | 0 | 0 | 0 | 0
Cn1c(SCC(=O)N2CCN(c3ccccc3)CC2)nnc1-c1cc2ccccc2o1 | 0 | 0 | 23µM | 0 | 0 | 0
CCOC(=O)c1cnc2c(ccc3ccccc32)c1NCCCN(C)C | 0 | ? | ? | 0 | ? | 21µM
Cc1ccc(-c2nc(NC(=O)c3nn(C)cc3[N+](=O)[O-])sc2C)cc1C | 0 | ? | ? | 15µM | 21µM | 4.1µM
CN(C)c1ccc(C=O)c(F)c1 | 0 | 0 | 0 | 0 | - | -
COc1ccc(Br)cc1CN(C)CC(=O)Nc1cc(Cl)ccc1Cl | 0 | ? | 0 | 7.3µM | 0 | 0
COc1cccc(C(c2sc3nc(-c4ccco4)nn3c2O)N2CCN(C)CC2)c1 (stereo not drawn) | 0 | 0 | 0 | ? | - | -
O=C(COc1ccccc1Cl)NC(=S)N1CCc2ccccc21 | 0 | 0 | 0 | 0 | 11µM | ?
SMILES | HepG2 viability | TGFb SMAD3 inh | KB-3-1 cytotox | KB-V1 cytotox | HT1080NT lethal | HT1080 IDH1KD tx
Cc1cc(C(=O)NCc2cccnc2)no1 | 0 | 0 | 0 | 0 | 0 | 0
Cc1ccc(S(=O)(=O)NCc2ccncc2)cc1 | 0 | ? | ? | 0 | 0 | 6.5µM
O=C1c2ccccc2C(=O)N1CCCCSc1nnc(-c2ccc(OC(F)F)cc2)o1 | 0 | 0 | 0 | 3.3µM | 0 | 0
CCOc1ccc(Sc2cc(C(=O)NC(C)c3ccccc3)c3ccccc3n2)cc1 (stereo not drawn) | 0 | 0 | - | - | - | -
COc1cccc(NS(=O)(=O)c2cc(-c3cnc(C4CC4)o3)ccc2C)c1 | 0 | 2µM | 4.11µM | 7.31µM | - | -
CCN1CCN(c2ccc(S(=O)(=O)N3CCCCC3)cc2NC(=O)/C=C/c2ccc([N+](=O)[O-])cc2)CC1 | 0 | 0 | 0 | ? | ? | 16µM
COc1ccc(NC(=O)CSc2c(C(C)C)cnc3c2c(=O)n(C)c(=O)n3C)c(OC)c1 | 0 | 0 | - | - | - | -
CCCC(=O)OCCNc1cc(Sc2nccn2C)c2nonc2c1[N+](=O)[O-] | 0 | 15.8µM | ? | 0 | ? | 14.6µM
O=C(Nc1cnn(Cc2ccc(Cl)cc2Cl)c1)c1noc2c1CCCC2 | 0 | 16µM | 0 | 10µM | 0 | 0
O=C(NCC(c1cccnc1)N1CCc2ccccc21)c1ccc(F)cc1 (stereo not drawn) | 0 | ? | 0 | ? | - | -
CN1CCN(C(=O)c2ccc(CN3CCOCC3)cc2)CC1 | 0 | 0 | 0 | 0 | 0 | 0
CC(C)NS(=O)(=O)c1ccc(CCC(=O)Nc2cc(Cl)ccc2Oc2ccccc2)cc1 | 0 | 0 | ? | 0 | 0 | 0
C=CCNc1oc(/C=C/c2ccccc2)nc1C#N | 0 | ? | 0 | 18µM | 0 | ?
COc1ccc(C(C(=O)NC2CCCCC2)N(C(=O)CCl)c2ccc(C)cc2)cc1 (stereo not drawn) | 0 | ? | ? | ? | 0.82µM | 1.2µM
O=C(NCC1CCCO1)c1cnn2c(C(F)F)cc(C3CC3)nc12 (stereo not drawn) | 0 | 0 | 0 | 6.5µM | 0 | 0
Cc1ccc(-c2nnc(-c3ccccc3)c(-c3ccccc3)n2)cc1 | 0 | 0 | 0 | 18µM | 0 | 0
CC(=O)Nc1ccc2[nH]c3ccccc3c2c1 | 0 | 0 | 0 | ? | 0 | 0
CCCSc1ccc(-c2nn(-c3ccccc3)cc2/C=C(/C#N)C(=O)N2CCOCC2)cc1 | 0 | 0 | ? | 23.1µM | 0 | 0
Cc1ccc(-c2nnc(Nc3ccc(S(N)(=O)=O)cc3)c3ccccc23)cc1S(=O)(=O)N1CCOCC1 | 0 | 0 | 0 | ? | - | -
COc1ccc2c(c1)CCc1c(C(=O)NCCN3CCOCC3)noc1-2 | 0 | 0 | 0 | 11.6µM | 0 | 0
CN(C)CCNc1nccc(N2CCN(C)CC2)n1 | 0 | 0 | ? | 0 | - | -
COc1ccc2nc(NC(=O)c3ccccc3F)sc2c1 | 0 | 0 | 0 | 0 | 0 | 0
Cc1ccc(Oc2nc3c(c(=O)n(Cc4ccccc4)c(=O)n3C)n2C)cc1C | 0 | 0 | 0 | ? | - | -
Cc1ccccc1C(=O)Nc1cccc(C(=O)OCc2cc(=O)n3c(C)csc3n2)c1 | 0 | 0 | - | - | - | -
COc1cccc(C(=O)Nc2ccc3c(cc2=O)[C@@H](NC(C)=O)CCc2cc(OC)c(OC)c(OC)c2-3)c1 | 0 | ? | 2.91µM | 0 | 5.8µM | 4.61µM
O=C(Cn1ccc2cc(S(=O)(=O)N3CCCCC3)ccc21)NCCc1ccccc1Cl | 0 | 0 | 0 | 0 | - | -
COc1ccc(-c2ccc(SCC(=O)NCc3ccco3)nn2)cc1OC | 0 | ? | 0 | 9.2µM | 0 | 0
CCCc1c(-c2cccc(Br)c2)ncn1Cc1ccccc1OC | - | - | ? | 18.4µM | ? | ?
